# Data from ChEMBL document CHEMBL1201862, “PubChem BioAssay data set” (2004).
# Out of some 400,000 compounds screened, about 2,100 (0.53%) were called active. Not shown: some 14% with an inconclusive outcome. No rule for the calls is given here. What follows is part of a selection rich in actives, with near analogues and random picks from the rest.
# Biological target: Ataxin-2 (Homo sapiens) (UniProt Q99700)
# Experiment: qHTS for Inhibitors of ATXN expression.
# Type: functional
# Sequence of Ataxin-2 (Homo sapiens) (Q99700 whole entry): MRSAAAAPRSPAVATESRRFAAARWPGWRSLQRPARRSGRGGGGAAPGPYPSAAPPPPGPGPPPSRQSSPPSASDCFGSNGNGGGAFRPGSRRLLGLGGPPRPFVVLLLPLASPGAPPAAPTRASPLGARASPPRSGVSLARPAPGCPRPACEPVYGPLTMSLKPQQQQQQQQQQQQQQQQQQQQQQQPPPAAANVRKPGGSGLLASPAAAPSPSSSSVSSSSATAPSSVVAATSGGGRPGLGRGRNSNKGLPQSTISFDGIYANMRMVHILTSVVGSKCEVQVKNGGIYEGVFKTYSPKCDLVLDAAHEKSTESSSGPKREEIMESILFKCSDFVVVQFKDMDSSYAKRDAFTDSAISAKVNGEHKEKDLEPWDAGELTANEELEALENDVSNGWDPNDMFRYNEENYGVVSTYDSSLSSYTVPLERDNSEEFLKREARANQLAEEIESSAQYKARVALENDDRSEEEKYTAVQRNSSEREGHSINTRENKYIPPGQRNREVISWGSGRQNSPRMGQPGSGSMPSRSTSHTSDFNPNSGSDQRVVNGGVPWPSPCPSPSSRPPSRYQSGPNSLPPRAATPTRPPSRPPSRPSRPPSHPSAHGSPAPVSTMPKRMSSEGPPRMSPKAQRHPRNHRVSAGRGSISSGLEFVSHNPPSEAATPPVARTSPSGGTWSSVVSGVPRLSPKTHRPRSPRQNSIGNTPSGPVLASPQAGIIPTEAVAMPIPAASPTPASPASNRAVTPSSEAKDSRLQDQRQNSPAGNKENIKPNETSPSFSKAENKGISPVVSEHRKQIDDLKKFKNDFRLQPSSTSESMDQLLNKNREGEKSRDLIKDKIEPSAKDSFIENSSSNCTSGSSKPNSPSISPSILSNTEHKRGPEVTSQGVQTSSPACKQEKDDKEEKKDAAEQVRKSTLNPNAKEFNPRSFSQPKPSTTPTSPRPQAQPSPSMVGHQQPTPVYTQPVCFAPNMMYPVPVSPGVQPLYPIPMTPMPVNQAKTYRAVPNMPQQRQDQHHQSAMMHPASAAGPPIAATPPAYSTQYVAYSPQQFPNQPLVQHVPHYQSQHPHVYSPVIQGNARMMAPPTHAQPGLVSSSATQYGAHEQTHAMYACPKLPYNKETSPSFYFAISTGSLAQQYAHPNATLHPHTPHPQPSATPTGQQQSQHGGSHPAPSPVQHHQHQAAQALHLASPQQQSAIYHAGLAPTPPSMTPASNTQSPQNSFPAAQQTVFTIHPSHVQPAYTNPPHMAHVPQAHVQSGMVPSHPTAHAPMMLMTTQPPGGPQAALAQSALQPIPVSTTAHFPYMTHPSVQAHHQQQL
row,Structure (SMILES),Potency
1,CCc1ccc(OCC(=O)NC(N=C(S)Nc2ccc(Cl)cc2)C(Cl)(Cl)Cl)cc1 (centres undefined),39.8 µM (active)
2,CCN1C(c2ccccc2)=C(c2ccccc2)S/C1=C\C=C1/SC(=S)N(C)C1=O,22.4 µM (active)
3,CCCCCCCCN1C(=O)[C@H](CC(=O)NCc2ccc(OC)c(OC)c2)C[C@@]2(C(=O)OC)CCCCC=C12,35.5 µM (active)
4,CCOC(=O)c1cnc(-n2nc(C)cc2C)nc1Nc1ccc(O)cc1,inactive
5,CC(C)Nc1nc(NCCOc2ccccc2Cl)c2sccc2n1,22.4 µM (active)
6,CCC1Cc2c(nc(N)c3c(N)nc(N4CCOCC4)c(C#N)c23)O1 (centres undefined),inactive
7,Oc1ccc(/C=C/c2ccc3cccc(O)c3n2)cc1Br,inactive
8,N#Cc1c(O)nc2c(c1-c1cccnc1)COc1ccccc1-2,inactive
9,COc1cc2c(cc1NC(=O)C(Cl)Cl)-c1ccc(NC(=O)C(Cl)Cl)cc1C2,16.8 µM (active)
10,CCOC(=O)c1cc2c(=O)n3ccccc3nc2n(CCOC)/c1=N/C(=O)c1c(-c2c(F)cccc2Cl)noc1C,inactive
11,COCCCN=C(S)NCCNc1nc2c(C)c(C)ccc2cc1C#N,inactive
12,CC(NC(=O)OC(C)(C)C)C(=O)Oc1cc2oc(=O)cc(-c3ccccc3)c2cc1Cl (centres undefined),inactive
13,N#CC1=C(N)Oc2cc(O)c(Cl)cc2C1c1ccccc1F (centres undefined),inactive
14,Cc1nc2sc(C(=O)OC(C)C)c(N)c2c(C)c1C,inactive
15,O=C(O)/C=C/c1cn(Cc2ccccc2)nc1-c1cccs1,inactive
16,O=S(=O)(c1ccc(N2CCC(c3ccc(Cl)cc3)=N2)cc1)N(CCO)CCO,inactive
17,C/C(=N\Nc1nc2ccccc2s1)c1ccc(Br)s1,inactive
18,Clc1ccc2[nH]c3c(c2c1)CNCC3,inactive
19,COc1ccc(NC(=O)CSc2ccc3c4c(cccc24)C(=O)c2ccccc2-3)cc1,22.4 µM (active)
20,Cc1cc(C)nc(NS(=O)(=O)c2ccc(N/C=C\C(=O)c3cccs3)cc2)n1,inactive
21,CC(C)OCCCn1/c(=N/C(=O)c2cccs2)c(C#N)cc2c(=O)n3ccccc3nc21,inactive
22,Brc1ccccc1C1CC(c2ccccc2)=Nc2ccccc2N1 (centres undefined),inactive
23,Cc1nc2ccccc2nc1OCC(=O)Nc1ccc(F)cc1,inactive
24,CN(O)C(=S)c1ccccc1,8.91 µM (active)
25,Cc1ccc(N2C(=O)C3C(C(=O)c4ccccc4)=NN(c4ccccc4)C3C2=O)cc1 (centres undefined),inactive

row,Structure (SMILES),Potency
1,O=C(COc1ccccc1Br)NCCC1=CCCCC1,inactive
2,Clc1ccc(C(c2ccccc2)c2c[nH]c3ccccc23)s1 (centres undefined),31.6 µM (active)
3,CCCc1cc(CNC(=O)C2CCC(=O)N(CCc3cccc(F)c3)C2)on1 (centres undefined),35.5 µM (active)
4,CC(C)c1ccc(NC(=O)c2cc(S(=O)(=O)NCc3ccccc3Cl)ccc2F)cc1,28.2 µM (active)
5,C(=Cc1cnc2ccccc2n1)c1ccc2c(c1)OCO2,inactive
6,CC(C)(C)[S+]([O-])N1Cc2cc(C(=O)NCc3ccc(Oc4ccccc4)cc3)nc(-c3cccc(-c4cc5ccccc5o4)c3)c2[C@@H]1CCO (some centres undefined),39.8 µM (active)
7,CCOc1cc(/C=C2/C(=N)N3C(=NC2=O)SN=C3S(=O)(=O)CC)ccc1OC(=O)c1ccco1,inactive
8,Cc1cccc(-n2c(=O)c(C#N)cc3c(=O)n4ccccc4nc32)c1,inactive
9,CCn1c(=N)c(C(=O)NC2CCCC2)cc2c(=O)n3ccccc3nc21,inactive
10,Cc1nc2nc(SCC(=O)O)nn2c(C)c1Cc1ccccc1Cl,inactive
11,Cc1ccc(NC(=O)C(Nc2cccc(C)c2)c2ccccc2)cc1 (centres undefined),inactive
12,O=C(CC1C(=O)NCCN1C(=O)Nc1ccc(F)cc1)Nc1ccc(F)cc1 (centres undefined),inactive
13,O=C(CNC(=O)c1ccccc1F)NCc1ccccn1,inactive
14,NN=C(S)NCCc1ccccc1,inactive
15,Cc1cc(C)c2cc(C#N)c(SCC(=O)Nc3cc(C)on3)nc2c1,inactive
16,Cc1ccc(NC(=S)NCc2ccccc2)cc1C,inactive
17,CC(Nc1nc(-c2ccc(F)cc2)cs1)c1nc2cc(Cl)c(N3CCCCC3)cc2n1CCCO (centres undefined),25.1 µM (active)
18,Cc1ccc(CCNC(=O)C[S+]([O-])Cc2nc(-c3cccs3)oc2C)cc1 (centres undefined),inactive
19,Cc1ccc2[nH]c(SCC(=O)Nc3ccc(C(N)=O)cc3)nc2c1,inactive
20,COc1ccc(-c2nc(CN3CCN(Cc4cccc(Cl)c4)CC3)c(C)o2)cc1,inactive
21,c1ccc(CNc2nc(NCCOc3ccccc3)c3sccc3n2)cc1,22.4 µM (active)
22,CCN1C(=O)N(CC)C2C1N(CO)C(=O)N2CO (centres undefined),inactive
23,CCOc1ccc(Cl)cc1/C=N/NC(N)=O,inactive
24,Cc1nccc2cc3[nH]c4ccccc4c3cc12,inactive
25,COc1cccc2c(=O)c3c(cnn3C)n(C)c12,inactive

row,Structure (SMILES),Potency
1,COc1cccc(N(CC(=O)N2CCCCCC2)S(C)(=O)=O)c1,inactive
2,O=C(O/N=C1\CCS(=O)(=O)c2sccc21)c1ccccc1,inactive
3,Cc1cc(C)nc(-n2nc(C)c3c2NC(=O)CC3c2ccccc2OC(C)C)n1 (centres undefined),25.1 µM (active)
4,O=C1CSC(c2cccc([N+](=O)[O-])c2)N1C1CC2CCC1C2 (centres undefined),inactive
5,CC(C)c1ccc(C2C(C#N)=C(N)Oc3c2oc(CO)cc3=O)cc1 (centres undefined),inactive
6,CCOC(=O)/C(=C/c1ccc(N2CCC(c3ccccc3)=N2)cc1)C(C)=O,inactive
7,CCCN(C(=O)c1cccc(S(=O)(=O)N2CCCc3ccccc32)c1)C1CCS(=O)(=O)C1 (centres undefined),inactive
8,Sc1nnc(-c2ccco2)n1-c1ccc(Br)cc1,inactive
9,CCOc1ccccc1-c1c2cc(O)c(=O)cc-2oc2cc(O)c(O)cc12,11.2 µM (active)
10,O=C(COc1coc(CN2CCc3ccccc32)cc1=O)N1CCCCC1,inactive
11,COCCCNc1nc2ccccc2nc1NS(=O)(=O)c1cc(Cl)ccc1Cl,inactive
12,Cc1cc(C)cc(NC(=O)Cn2cc(C=O)c3ccccc32)c1,inactive
13,O=C(CN1C(=O)/C(=C\c2ccccc2Cl)Oc2ccccc21)NCc1cccnc1,inactive
14,COCCNC(=O)c1ccc(Cn2c(SCC(N)=O)nc3ccccc3c2=O)cc1,inactive
15,Cc1ccc(S(=O)(=O)CCC(=O)OCC(=O)NC(C)c2ccccc2)cc1 (centres undefined),inactive
16,O=C(CN1CCCc2ccccc21)Nc1ccccc1[N+](=O)[O-],inactive
17,Cc1cc(Br)ccc1SCC(=O)OCC(O)=C(C#N)c1nc2ccccc2[nH]1,39.8 µM (active)
18,COc1ccc(OC)c(/C=N\NC(=O)c2cc3c(ccc4ccccc43)o2)c1,inactive
19,O=C(Nc1cc2c(=O)n(-c3ccc(Oc4ccccc4)cc3)ccc2oc1=O)c1ccccc1,inactive
20,C/C(=N/NC(=O)c1sc(NS(=O)(=O)c2ccccc2)nc1C)c1sc(N)nc1C,inactive
21,COc1ccccc1CNC(=O)CN1C(=O)c2cccc(N)c2C1=O,inactive
22,Cc1ccc(O)c(NC(=S)NC(=O)c2ccc(-c3ccc(Cl)cc3)o2)c1,22.4 µM (active)
23,CC[C@]12c3[nH]c4ccc(Cl)cc4c3CCN1C(=O)[C@@H](CC(=O)NC/C=C(\C)CCC=C(C)C)C[C@@H]2C(=O)N1CCN(C(=O)C2CC2)CC1,25.1 µM (active)
24,Cc1ccc(C2CC(c3cccs3)=NN2C(=O)CCl)cc1 (centres undefined),25.1 µM (active)
